Tau fluor cs – Counterscreen qHTS for Inhibitors of Tau Fibril Formation, Fluorescence Polarization | tau K18 P301L Alexa594 fluorescence, heparin fibrillization | Potency, µM (titrated, usually from 57.7 µM), for the others: at the highest dose activity change, negative = decrease | 280,000 tested, 0.93% active; note: potency is the fitted concentration of half-maximal effect; nearly all actives have a fitted effect of over 55% in size
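Human tau K18 P301L (15 uM unlabeled, 0.24 uM Alexa 594-labeled) in 100 mM sodium acetate pH 7 with 20 uM heparin, 6 hr at 37 C. ThT 30 uM added, 1 hr ambient; Alexa 594 FP and total fluorescence read at 555/632 nm.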
KDM4E inh – qHTS Assay for Inhibitors of Human Jumonji Domain Containing 2E (JMJD2E); 230,000 tested, 1.6% active; Potency, µM (series often up to 57.1 µM), for the others: top-dose activity change, negative = inhibition, hits mostly inhibitors; AID 2147, 2009; Lysine-specific demethylase 4E (Homo sapiens), B2RXH2; JMJD2E catalytic domain, FDH-coupled NADH fluorescence (FDH is formaldehyde dehydrogenase);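 note: potency is the fitted concentration of half-maximal effect; 0% = wells with enzyme and -100% = buffer wells without enzyme; nearly all actives have a fitted effect of over 50% in size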
Target sequence (B2RXH2 1-337 limits assumed): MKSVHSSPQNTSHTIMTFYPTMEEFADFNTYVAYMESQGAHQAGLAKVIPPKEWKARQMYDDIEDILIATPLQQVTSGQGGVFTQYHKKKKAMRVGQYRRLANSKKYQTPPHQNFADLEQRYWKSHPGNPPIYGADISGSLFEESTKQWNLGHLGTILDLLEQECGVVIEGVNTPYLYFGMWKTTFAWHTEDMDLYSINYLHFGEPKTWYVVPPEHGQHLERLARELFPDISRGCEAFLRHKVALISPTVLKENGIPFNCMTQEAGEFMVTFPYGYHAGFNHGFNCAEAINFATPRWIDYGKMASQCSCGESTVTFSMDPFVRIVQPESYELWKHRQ
Tau fibril ThT – qHTS for Inhibitors of Tau Fibril Formation, Thioflavin T Binding. recombinant tau K18 P301L, heparin-induced fibrillization, ThT fluorescence. Potency, µM (titrated, usually from 57.4 µM), without a hit: at the highest dose activity, negative = inhibition, most hits filed as inhibitors. 270,000 tested, 2.1% active. AID 1460, 2008; note: potency is the fitted concentration of half-maximal effect; nearly all actives have a fitted effect of over 55% in size
Target sequence (P10636 561-689 P618L limits assumed): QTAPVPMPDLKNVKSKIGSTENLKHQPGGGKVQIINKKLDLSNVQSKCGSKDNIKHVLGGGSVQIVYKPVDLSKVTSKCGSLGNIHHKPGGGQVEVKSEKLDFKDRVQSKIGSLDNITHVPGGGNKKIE
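Fibril formation assay: tau K18 P301L at 15 uM with trace Alexa 594 label, heparin inducer 20 uM, pH 7 sodium acetate buffer, 37 C for 6 hr; endpoint ThT signal.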
NPSR antag – qHTS Assay for Antagonists of the Neuropeptide S Receptor: cAMP Signal Transduction; 220,000 tested, 1% active; AID 1461, 2008; CHO-NPSR cells, cAMP TR-FRET, antagonist mode; Q6W5P4; Potency, µM (doses to about 38.3 µM), for inactives: at the highest dose activity change, negative = inhibition, most hits filed as inhibitors; note: potency is the fitted concentration of half-maximal effect; nearly all actives have a fitted effect of over 50% in size
PNC assembly inh – High Content Assay for Compounds that inhibit the Assembly of the Perinucleolar Compartment; PC3M PTB-GFP, PNC prevalence imaging, 16 h; active compounds read low; 140,000 tested, 3.1% active; AID 2417, 2010; activity change (PNC), negative = inhibition, % at 10 µM;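 active = readout at or below -70, meaning at least 70% loss of cells showing the perinucleolar compartment, a nuclear body marking cancer cells; inconclusive = readout between -30 and a set limit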;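 note: plate controls were DMSO wells for no effect and camptothecin positive control wells for full effect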
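Read-out is percentage of cells bearing a perinucleolar compartment, from automated 20x imaging of fixed, Hoechst-stained PC3M PTB-GFP cells. Cells were seeded 4 h, then exposed 16 h to compound (23 nl of library stock) in duplicate plates.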
Tau fibril FP – qHTS for Inhibitors of Tau Fibril Formation, Fluorescence Polarization; 280,000 tested, 0.39% active; Microtubule-associated protein tau (Homo sapiens), P10636; K18 P301L tau heparin fibrillization, Alexa594 FP, 6 h; Potency, µM (doses to about 57.7 µM), for the others: at the highest dose activity, negative = inhibition, hits mostly inhibitors; note: potency is the fitted concentration of half-maximal effect; nearly all actives have a fitted effect of over 55% in size
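Human K18 P301L fragment (15 uM unlabeled plus 0.24 uM Alexa 594-labeled) in 100 mM sodium acetate pH 7 with compound, aggregation induced by 20 uM heparin for 6 hr at 37 C. ThT (30 uM) added for 1 hr, then Alexa 594 FP read.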
The depositor's hits bear a star; u = inconclusive; x = not tested or not shown; [ ] = remark or other dose. Sampled rows, rich in hits. Any-hit rate of the full collection: about 5.1%. Unless noted, calls come from the whole dose curve; as a rule, active = well fitted curve in the direction sought with a large enough effect; inconclusive = small, poorly fitted or top-dose-only effect, or another doubt; inactive = no such curve, though single readings can be large; an effect the other way counts as inactive or inconclusive. Unless noted, % is set by controls: 0 for no effect and ±100 for the full control effect.

SMILES	Tau fluor cs	KDM4E inh	Tau fibril ThT	NPSR antag	PNC assembly inh	Tau fibril FP
COc1ccc(-n2nc3c(N4CCC(C(=O)NCc5cccc(F)c5)CC4)nnc(C)c3c2C)cc1	-6%	x	-6%	x	x	5%
O=C(CSc1oc(-c2ccco2)nc1S(=O)(=O)c1ccccc1)NCC1CCCO1 (stereo not given)	-9%	-24%	-17%	3%	-15	u
COc1ccc(S(=O)(=O)NCCSc2nnnn2-c2ccccc2)cc1OC	u	x	-15%	x	x	-11%
CCOC(=O)C1CCCN(C(=O)c2ccccc2NC(=O)c2nsc3ccccc23)C1 (stereo not given)	-11%	x	-4%	x	x	0%
COc1ccc(CNc2ccc3cn[nH]c3c2)c(OC)c1OC	u	u	28µM*	-5%[46.1 µM]	34	u
Nc1ccccc1C(=O)N(Cc1ccccc1)Cc1ccccc1	-5%	u	0%	18%[46.1 µM]	-100*	12%
COc1ccc(C(=O)N/N=C/c2ccc(OC(=O)c3cccc4ccccc34)c([N+](=O)[O-])c2)cc1	u	-5%	5µM*	-15%[46.1 µM]	-20	-2%
CC1=CC(C)(C)Nc2ccc(C)cc21	-10%	14µM*	u	-11%[46.1 µM]	u	9%
CCCN1C(=O)/C(=C2\SC(N3CCCCC3)=NC2=O)c2ccccc21	u	2%	16µM*	u	21	3%
Cc1ccc(NC(=O)COC(=O)C(CC(C)C)N2C(=O)C3CC=CCC3C2=O)c(C)c1 (stereo not given)	-15%	-9%	-11%	-14%[46.1 µM]	-87*	2%
O=c1cc(-c2ccccc2)oc2cc(O[C@@H]3O[C@H](CO)[C@@H](O)[C@H](O)[C@H]3O)c(O)c(O)c12	-30%	13µM*	u	x	x	0%
Cc1nn(C)cc1CNC(=O)c1cccc(F)c1	9%	11%	7%	14%	-98*	4%
Cn1c(/C=C(\C#N)C(N)=S)ccc1-c1ccc(Br)cc1	-28%	2%	1µM*	-29%	x	4%
CCOC(=O)c1ccccc1NC(=O)N1CCCN(S(=O)(=O)c2ccc3c(ccn3CC)c2)CC1	-20%	x	0%	x	x	-11%
Cc1cc([N+](=O)[O-])nn1CCCC(=O)N1CCN(c2ccc(F)cc2)CC1	-12%	4%	u	5%	-119*	-1%
Cc1cc(C)cc(NC(=O)Cc2noc3ccccc23)c1	5%	x	-3%	x	x	0%
CCOC(=O)C1=C(C)N(c2ccc(C)cc2)C(=O)/C1=C\c1cccs1	-25%	-2%	16µM*	-27%[46.1 µM]	u	-18%
CC1CCCN(c2cc3c(cc2[N+](=O)[O-])C(=O)N(c2ccccc2)C3=O)C1 (stereo not given)	9%	10%	-4%	-9%	-9	13%
O=c1c(/C=C(\O)c2ccc(F)cc2)nc2ccccc2n1-c1ccccc1	-22%	28µM*	u	u	u	-10%
Cc1ccccc1OCC(=O)OCc1cc(=O)n2nc(C3CCCCC3)sc2n1	4%	x	-14%	x	x	3%
COc1ccc(OCc2n(CC(=O)OC3CC(C)CCC3C(C)C)c3ccccc3[n+]2C)cc1 (stereo not given)	0%[0.0958 µM]	4%	x	10µM*	x	0%[0.0958 µM]
COc1cc(OC)cc(-c2nnc(Sc3ccc(C=O)cc3[N+](=O)[O-])o2)c1	u	-3%	25µM*	-11%[46.1 µM]	-27	-13%
CCOC(=O)c1ccc(N/N=C/c2cc(Br)cc([N+](=O)[O-])c2O)cc1	0.71µM*[quencher]	5%	0.45µM*	-15%	x	-6%
CCCn1nnc(NC(=O)c2ccc(Br)cc2)n1	-6%	5%	-7%	u	u	2%
CC(C)NC(=O)NC(=O)COC(=O)c1ccc(OC(F)(F)F)cc1	-22%	2%	-12%	13%	-89*	2%
SMILES	Tau fluor cs	KDM4E inh	Tau fibril ThT	NPSR antag	PNC assembly inh	Tau fibril FP
Cc1noc(C)c1C(=O)N1CCN(CCc2ccccc2)CC1	-4%	3%	-17%	6%[46.1 µM]	-102*	8%
Cc1ccc(Oc2nc3ccccn3c(=O)c2/C=C(\C#N)c2nc3ccccc3s2)c(C)c1	-29%	x	u	x	x	u
Cc1ccc(Oc2cc(NC(=O)CCCn3nc([N+](=O)[O-])c(Cl)c3C)cc([N+](=O)[O-])c2)cc1	7.9µM*[quencher]	-3%	-8%	-34%	17	4%
COc1cccc(/C=C(/C#N)c2ccc(F)cc2)c1OCc1cccc(C(=O)O)c1	4%	2%	8%	-14%	-7	7%
CCOC(=O)C1=C(C)NC(=O)CC1c1cc2c(cc1[N+](=O)[O-])OCO2 (stereo not given)	u	u	22µM*	-13%	x	u
CC[n+]1ccc(C)c2cc(P(=O)(c3ccccc3)c3ccccc3)ccc21	-20%	25µM*	u	-60%	x	-3%
O=[N+]([O-])c1ccc(CCNc2cccc3ccccc23)c([N+](=O)[O-])c1	u	u	u	-3%	-5	10%
CCOC(=O)c1sc(/N=C/N(C)C)c(C(=O)OCC)c1C	0%	9%	-18%	-12%[46.1 µM]	-82*	6%
CCOC(=O)N1CCN(S(=O)(=O)c2ccc(OCC(=O)OC)c(C)c2)CC1	7%	2%	2%	-8%[46.1 µM]	-84*	-6%
Cc1[nH]n(C(N)=S)c(=O)c1C(c1ccccc1)C(C#N)C#N (stereo not given)	-21%	-6%	u	-13%[46.1 µM]	24	-7%
Cc1cccc(NC(=O)CSc2nnc3scc(-c4ccccc4)n23)c1	u	x	u	x	x	-10%
O=S(=O)(NCc1ccc(F)cc1)c1ccc2[nH]c3c(c2c1)CCCCC3	16µM*[quencher]	x	-1%	x	x	-5%
CC1CCCN(S(=O)(=O)c2cc3c4c(c2)CC(=O)N4CCC3)C1 (stereo not given)	-1%	x	-3%	x	x	-6%
Cc1ncoc1C(=O)Nc1ncc([N+](=O)[O-])s1	-20%	-15%	25µM*	-14%	x	u
Cn1cccc1/C=C1\SC(=Nc2ccccc2)NC1=O	u	0%	13µM*	32%	x	1%
NC(=O)c1c(N)sc2c1CCCCC2	-11%	u	u	-5%[46.1 µM]	-1	u
Cc1ccc(-n2c(Cc3cccn3C)nnc2SCC(=O)Nc2nnc(C)s2)cc1	-10%	-6%	-20%	-5%[46.1 µM]	5	-9%
Cc1ccc(CCNC(=O)C2CCCN(S(=O)(=O)c3cccc4nsnc34)C2)cc1 (stereo not given)	3%	2%	4%	u	u	-3%

Compound activity (PubChem)
